We go through 26 compounds from PubChem BioAssay (NCI).

About 83,000 compounds went through this panel and 20% of them were active in at least one assay; those are over-represented in the sample as a whole.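 Compound tested at a single concentration for 48 hours in 96-well plates; a percent growth value below 10 was scored as active.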 Activity calls are given as the source filed them.

The assay relates to HL-60(TB) leukemia. The experiment in a line: NCI-60 one-dose screen, 48 h (100 = growth as untreated, 0 = no growth, -100 = all killed). Particulars: 10 µM unless noted.
On to `O=C(/C(=N/O)S(=O)(=O)c1ccccc1)c1cccs1`, for which the growth was 90.9% (inactive).
Under `C=C(C)[C@@H]1CC[C@]2(C(=O)O)CC[C@]3(C)[C@H](CC[C@@H]4[C@@]5(C)C/C(=C/c6ccco6)C(=O)C(C)(C)[C@@H]5CC[C@]43C)[C@@H]12` stands -17.2% [100 µM] (active).
Regarding `CC(=O)O[C@]1(C)CC[C@H]2[C@H](CNCCc3ccc(Cl)cc3)C(=O)O[C@@H]2C2=C(C)C(=O)C[C@H]21`, the growth is 89.2% (inactive).
Consider `COc1cc(C2CC(=O)Nc3c2cc(Br)c2ccccc32)cc(Br)c1OC` (stereo unspecified), for which the growth was -2.09% (active).
Turning to `O=C(CCCN1CCOCC1)Nc1ccc(Cn2nnc3c2C(=O)c2nnn(Cc4ccc(NC(=O)CCCN5CCOCC5)cc4)c2C3=O)cc1`, the growth is -7.47% (active).
In the case of `COc1ccccc1-n1c(SCc2cc(OC)c(OC)c(OC)c2)nc2ccc(Cl)cc2c1=O`, the growth is -19.6% (active).
The value for `O=c1c2ccccc2n(C[C@H]2CO2)c2ccccc12` was -44.5% (active); that for `CCCCC(O)c1ccccc1` (stereo unspecified) was 99.2% (inactive); that for `Nc1c(C(=O)c2ccccc2)nnc2ncnn12` was 105% (inactive).
For `CCOC(=O)C1=C(C)NC(SCc2cc(=O)oc3ccc(F)cc23)=N[C@@H]1c1cccc2ccccc12`, the growth is 78.4% (inactive).
`c1ccc(-c2n(Cc3ccc4ccccc4c3)c3ccccc3[n+]2Cc2ccc3ccccc3c2)cc1`: the growth was -49.3% (active).
`COCCOC(C)C(/C=N/NC(N)=S)=N/NC(N)=S` (stereo unspecified): the growth is 81.6% (inactive).
For the compound `Cn1ncc2c(Sc3ccc(Cl)cc3)ncnc21`, the growth was 81.4% (inactive).
`Nc1ncc(-c2ccc3ncnc(N4CCc5cc(F)c(Cl)cc54)c3c2)cc1C(F)(F)F`: the growth was 21.5% (inactive).
Consider `CC(=O)N1N=C(c2ccc(Nc3nc(Nc4ccc(F)cc4)nc(Nc4ccc(F)cc4)n3)cc2)CC1c1cccc([N+](=O)[O-])c1` (stereo unspecified), for which the growth is 0% (active).
For the compound `N=C(N)c1nn(C2OC(CO)C(O)C2O)c2nc[nH]c(=O)c12` (stereo unspecified), the growth was -25.2% (active).
The value for `Cc1ccc(-n2c3c(c(-c4ccccc4)c2-c2ccccc2)C2=NCCN2C=N3)cc1` was 98.5% (inactive); that for `Cc1ccc(N(CC(=O)Nc2ccc(S(=O)(=O)NC3CCN(C)CC3)cc2)S(=O)(=O)c2ccc(Cl)cc2)cc1` was 75.7% (inactive).
For `O=C1CSC(c2ccccc2)N1c1ccccc1` (stereo unspecified), the growth is 99.7% (inactive).
In the case of `O=c1c2c3c(sc2n2c(-c4cc(-c5ccccc5)nn4-c4ccccc4)nnc2n1Cc1ccccc1)CCCC3`, the growth was 50.7% (inactive).
Take `COc1ccc(C(=O)c2cc(C)c(OC)c(C)c2)c(OC)c1OC(=O)C(Cl)Cl`: the growth is -35.7% (active).
For the compound `Cc1ccc(-c2c(-c3ccccc3)c(=O)oc3ccc(C)cc23)cc1`, the growth is 87% (inactive).
As to `COc1cc2nc3c(=O)n(CCN(C)C)cnn3c(=O)c2cc1OC`, the growth is 106% (inactive).
`CN1CCN(Cc2ccc(NC(=O)c3cccc(C#Cc4c(N)ncc5ccc(F)cc45)c3)cc2C(F)(F)F)CC1`: the growth was -53.7% (active).
For the compound `CC(C)(C)n1cc(-c2ccnc(NCCCNS(=O)(=O)c3ccc(C(F)(F)F)cc3)c2)c(-c2cccc(F)c2)n1`, the growth is 94.6% (inactive).
As to `N#CCc1csc(Cc2ccccc2)n1`, the growth was 95.7% (inactive).
